# Values without a mark were called inactive. Records with an inconclusive call do not appear. Activity calls are given as the source filed them. Unless noted, the call rests on the fitted dose curve; in most records, active means well fitted curve in either direction with a large enough effect (not every such curve was filed as active); inconclusive means small, poorly fitted or top-dose-only effect, or another doubt; inactive means flat fitted curve, though single readings scatter.
# How the values were obtained:
# [1] = target: Lysosomal acid glucosylceramidase (Homo sapiens) (UniProt P04062); test: Glucocerebrosidase-p2 (AID 348; in the data active means potency below about 10 µM; further: potency means the concentration at half of the fitted maximal effect); conditions: purified GBA, blue fluorogenic substrate, 40 min
# Lysosomal acid glucosylceramidase (Homo sapiens), sequence (P04062 whole entry, looked up): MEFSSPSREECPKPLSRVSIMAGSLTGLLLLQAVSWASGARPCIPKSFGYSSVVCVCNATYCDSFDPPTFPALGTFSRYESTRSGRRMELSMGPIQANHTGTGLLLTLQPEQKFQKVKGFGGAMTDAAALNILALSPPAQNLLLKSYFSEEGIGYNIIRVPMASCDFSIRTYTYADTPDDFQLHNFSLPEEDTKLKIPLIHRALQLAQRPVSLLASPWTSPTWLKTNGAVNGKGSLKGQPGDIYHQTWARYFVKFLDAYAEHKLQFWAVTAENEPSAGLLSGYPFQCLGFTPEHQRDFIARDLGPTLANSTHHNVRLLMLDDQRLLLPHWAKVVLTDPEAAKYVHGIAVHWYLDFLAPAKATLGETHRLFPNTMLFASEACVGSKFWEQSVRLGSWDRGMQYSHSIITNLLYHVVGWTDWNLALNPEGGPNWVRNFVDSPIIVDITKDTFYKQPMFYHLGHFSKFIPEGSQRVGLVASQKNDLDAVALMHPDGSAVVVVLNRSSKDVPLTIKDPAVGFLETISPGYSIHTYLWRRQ
# How it was run: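 Compounds titrated from 0.6 nM upwards against 0.2 nM enzyme in pH 5.9 citric acid/KH2PO4, taurocholate, tween-20; blue fluorogenic substrate 80 uM, 40 min room temperature, stopped and read Ex 365/Em 440 for AC50.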
# [2] = AP1 Signaling Pathway (AID 357); conditions: ME-180 AP-1-bla reporter, EGF-induced, beta-lactamase ratio, 5 h; at 7.69 µM (top of the series) unless noted;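 further: ME-180 reporter cells stimulated with EGF at its EC50 level; on the % scale 0 is the no-effect control and ±100 the full control effect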
# How it was run: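 Cells are seeded overnight, exposed to compound titrations and an EC50 level of EGF for 5 hours at 37 °C, then loaded with CCF4 dye for 2.5 hours. Beta-lactamase activity under the AP-1 element is read as a blue/green ratio.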
# [3] = NFAT Signaling Pathway (AID 444); conditions: Jurkat NFAT-bla M1, carbachol, beta-lactamase ratio, 5 h; at 7.69 µM (top of the series) unless noted;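 further: carbachol stimulus at about its EC50 of 1 µM final; on the % scale 0 is the no-effect control and ±100 the full control effect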
# How it was run: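 Jurkat cells with NFAT-driven β-lactamase reporter and co-expressed M1 receptor, stimulated with carbachol (final 1 uM, ~EC50), compound titration, 5 h at 37 °C. CCF4 loaded 1 h at RT; 460/530 nm ratio gave %activity and AC50.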
# [4] = Stat Signaling Pathway (AID 446); conditions: ME-180 (cervical carcinoma) SIE beta-lactamase reporter, IL-6 stimulated, 5 h; at 7.69 µM (top of the series) unless noted;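 further: ME-180 cervical cancer cells given 40 pM IL-6 alongside compound; SIE-controlled beta-lactamase reporter measured as 460/530 nm FRET emission ratio; on the % scale 0 is the no-effect control and ±100 the full control effect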
# How it was run: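 IL-6/STAT signaling read in ME-180 cells via an SIE beta-lactamase reporter. Stimulus was 40 pM IL-6 (its AC50) for 5 hrs, so both activation and inhibition register.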
# [5] = target: Glucocorticoid receptor (Homo sapiens) (UniProt P04150); test: GR-GFP Redistribution (AID 450;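 active means compounds whose dose series gives a full or clear partial fitted curve of increased nuclear translocation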; further: potency means the concentration at half of the fitted maximal effect); conditions: U2OS GR-GFP nuclear translocation, laser cytometry, 2 h
# Glucocorticoid receptor (Homo sapiens), sequence (P04150 whole entry, looked up, the tested form may be a part): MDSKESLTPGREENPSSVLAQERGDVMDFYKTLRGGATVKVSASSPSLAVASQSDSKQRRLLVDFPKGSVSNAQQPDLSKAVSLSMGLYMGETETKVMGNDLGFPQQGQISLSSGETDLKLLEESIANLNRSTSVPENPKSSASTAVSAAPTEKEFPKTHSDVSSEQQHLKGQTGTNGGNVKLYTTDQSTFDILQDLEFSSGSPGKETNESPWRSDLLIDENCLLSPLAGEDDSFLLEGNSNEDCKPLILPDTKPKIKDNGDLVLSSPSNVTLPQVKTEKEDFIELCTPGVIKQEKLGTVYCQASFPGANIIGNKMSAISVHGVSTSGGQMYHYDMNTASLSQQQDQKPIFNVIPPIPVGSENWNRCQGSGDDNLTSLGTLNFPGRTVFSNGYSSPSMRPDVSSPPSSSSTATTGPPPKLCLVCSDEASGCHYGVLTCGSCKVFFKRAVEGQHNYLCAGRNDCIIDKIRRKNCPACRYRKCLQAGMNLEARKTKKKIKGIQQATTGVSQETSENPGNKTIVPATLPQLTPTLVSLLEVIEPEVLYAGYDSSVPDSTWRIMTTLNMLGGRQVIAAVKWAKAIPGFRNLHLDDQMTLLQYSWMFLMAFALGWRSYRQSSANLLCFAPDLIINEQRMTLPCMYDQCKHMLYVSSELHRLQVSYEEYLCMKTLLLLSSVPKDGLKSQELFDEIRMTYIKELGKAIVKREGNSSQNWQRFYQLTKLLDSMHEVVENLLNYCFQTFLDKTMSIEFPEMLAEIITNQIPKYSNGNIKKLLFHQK
# [6] = target: Glucocorticoid receptor (Homo sapiens) (UniProt P04150); test: GR-EFC Redistribution (AID 451; calls by dose curve; further: potency means the concentration at half of the fitted maximal effect); conditions: CHO-K1 GR-EFC translocation, beta-gal luminescence, 2 h
# How it was run: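 CHO-K1 cells expressing nuclear EA and GR-ED fragments of b-gal; compounds titrated up to 46 uM final, 2 h at 37 C. GR nuclear translocation read as complemented b-gal luminescence after 1 h RT detection.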
# [7] = target: Mitogen-activated protein kinase 10 (Mus musculus) (UniProt Q61831); test: JNK3 AlphaScreen Assay (AID 530); conditions: JNK3 lysate, c-Jun phosphorylation; series mostly up to 11.4 µM;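 further: kinase came from lysate of stimulated human HepG2 cells; signal reports phosphorylation of biotinylated GST-cJun 1-79 at Ser73 with 10 µM ATP; on the % scale 0 is the no-effect control and ±100 the full control effect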
# How it was run: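 qHTS format: compounds tested as titrations against IL-1beta/TNF-alpha-activated HepG2 lysate JNK3 with biotin-GST-cJun substrate and 10 uM ATP at room temperature. Loss of anti-phospho-cJun AlphaScreen signal indicates inhibition.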
# [8] = target: 3',5'-cyclic-AMP phosphodiesterase 4B (Homo sapiens) (UniProt Q07343); test: qHTS Assay for Inhibitors of PDE-IV (AID 607; active means well fitted activation curve with a large enough effect in the main read-out, with a control signal flat, not every such curve was filed as active; further: % of control where 0% means no effect); conditions: HEK293 ACTOne CNG channel cells, membrane potential fluorescence; series mostly up to 22.9 µM
# 3',5'-cyclic-AMP phosphodiesterase 4B (Homo sapiens), sequence (Q07343 whole entry, looked up): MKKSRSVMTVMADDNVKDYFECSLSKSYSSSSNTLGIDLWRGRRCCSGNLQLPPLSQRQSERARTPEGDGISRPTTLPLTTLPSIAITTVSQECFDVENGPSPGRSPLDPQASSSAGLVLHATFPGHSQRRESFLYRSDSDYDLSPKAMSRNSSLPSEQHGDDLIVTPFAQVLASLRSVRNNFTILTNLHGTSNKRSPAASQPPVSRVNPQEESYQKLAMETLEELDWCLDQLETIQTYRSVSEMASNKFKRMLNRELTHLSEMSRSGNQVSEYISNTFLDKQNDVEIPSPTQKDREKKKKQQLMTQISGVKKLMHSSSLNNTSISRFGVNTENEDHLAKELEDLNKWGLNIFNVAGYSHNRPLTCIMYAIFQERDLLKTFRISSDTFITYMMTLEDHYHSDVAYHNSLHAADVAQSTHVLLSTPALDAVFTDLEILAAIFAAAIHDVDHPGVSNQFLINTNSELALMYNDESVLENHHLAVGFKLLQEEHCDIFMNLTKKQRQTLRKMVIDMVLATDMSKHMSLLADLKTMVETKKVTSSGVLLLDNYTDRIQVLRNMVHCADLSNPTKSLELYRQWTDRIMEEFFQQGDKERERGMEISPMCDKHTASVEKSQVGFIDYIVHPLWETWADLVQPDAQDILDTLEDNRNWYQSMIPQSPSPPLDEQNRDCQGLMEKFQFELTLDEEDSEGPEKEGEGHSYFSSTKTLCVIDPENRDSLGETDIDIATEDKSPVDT
# How it was run: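 Live HEK293 cells with a modified cyclic nucleotide-gated (CNG) channel report intracellular cAMP via membrane-potential dye fluorescence (ex 535/em 590 nm). Endogenous PDE-IV was targeted. Compounds were tested at up to 22.9 uM final; RO 20-1724 100 uM served as control.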
# [9] = target: Cytochrome P450 1A2 (Homo sapiens) (UniProt P05177); test: p450-cyp1a2 (AID 410; calls by dose curve; further: potency means the concentration at half of the fitted maximal effect;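 on activity change, negative = inhibition: -100% = full effect of reference inhibitor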); conditions: recombinant CYP1A2, luciferin-ME demethylation, luminescence; series mostly up to 11.4 µM
# Cytochrome P450 1A2 (Homo sapiens), sequence (P05177 whole entry, looked up): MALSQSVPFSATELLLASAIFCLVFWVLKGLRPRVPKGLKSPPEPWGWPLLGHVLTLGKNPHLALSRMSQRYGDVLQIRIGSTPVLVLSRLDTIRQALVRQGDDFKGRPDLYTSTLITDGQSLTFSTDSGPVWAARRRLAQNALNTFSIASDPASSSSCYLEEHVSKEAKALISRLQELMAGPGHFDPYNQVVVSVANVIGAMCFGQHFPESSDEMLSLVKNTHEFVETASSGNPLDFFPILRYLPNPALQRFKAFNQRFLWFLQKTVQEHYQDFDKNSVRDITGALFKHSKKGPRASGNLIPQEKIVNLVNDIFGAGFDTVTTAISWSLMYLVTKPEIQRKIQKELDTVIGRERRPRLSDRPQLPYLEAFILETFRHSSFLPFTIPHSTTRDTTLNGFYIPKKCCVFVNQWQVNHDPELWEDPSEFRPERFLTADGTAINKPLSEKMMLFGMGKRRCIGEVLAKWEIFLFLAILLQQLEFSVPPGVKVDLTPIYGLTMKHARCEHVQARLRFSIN
# How it was run: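 Inhibition was calculated relative to 57 uM furafylline (full inhibition). The reaction used human CYP1A2 at 20nM with Luciferin-ME at its Km, 100uM, driven by an NADPH-regenerating system for 60 min at room temperature.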
# [10] = target: Cytochrome P450 2C9 (Homo sapiens) (UniProt P11712); test: qHTS Assay for Inhibitors and Substrates of Cytochrome P450 2C9 (AID 883; active means well fitted curve in the direction sought with a large enough effect; an effect the other way counts as inactive or inconclusive; further: potency means the concentration at half of the fitted maximal effect; nearly all actives have a fitted effect of over 60% in size); conditions: recombinant CYP2C9, luciferin-H luminescence, 60 min; series mostly up to 11.4 µM
# Cytochrome P450 2C9 (Homo sapiens), sequence (P11712 whole entry, looked up): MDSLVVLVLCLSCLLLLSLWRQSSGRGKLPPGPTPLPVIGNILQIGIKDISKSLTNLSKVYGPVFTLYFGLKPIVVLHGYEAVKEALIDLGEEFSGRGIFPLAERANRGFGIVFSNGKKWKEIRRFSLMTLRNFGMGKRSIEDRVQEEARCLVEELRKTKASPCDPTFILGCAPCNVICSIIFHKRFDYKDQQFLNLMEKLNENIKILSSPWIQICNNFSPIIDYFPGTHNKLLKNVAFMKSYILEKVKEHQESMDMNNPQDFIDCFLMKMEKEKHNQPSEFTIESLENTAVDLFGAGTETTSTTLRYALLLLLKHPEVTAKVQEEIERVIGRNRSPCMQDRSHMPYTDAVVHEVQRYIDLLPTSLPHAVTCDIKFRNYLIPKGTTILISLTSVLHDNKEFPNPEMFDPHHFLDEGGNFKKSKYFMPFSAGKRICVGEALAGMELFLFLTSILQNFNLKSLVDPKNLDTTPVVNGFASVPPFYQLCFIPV
# How it was run: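 Human CYP2C9 (10nM) with Luciferin-H at 100uM (its KM) in 25mM KPO4; compound preincubated 10 min at 37C, then NADPH regeneration for 60 min at 37C. Luciferin read by luminescence after detection reagent; normalized to 57uM sulphaphenazole as full inhibition.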
# [11] = target: Cytochrome P450 3A4 (Homo sapiens) (UniProt P08684); test: qHTS Assay for Activators of Cytochrome P450 3A4 (AID 885; active means well fitted curve in the direction sought with a large enough effect; an effect the other way counts as inactive or inconclusive; further: nearly all actives have a fitted effect of over 65% in size); conditions: recombinant CYP3A4, Luciferin-PPXE luminescence, 60 min; series mostly up to 11.4 µM
# Cytochrome P450 3A4 (Homo sapiens), sequence (P08684 whole entry, looked up): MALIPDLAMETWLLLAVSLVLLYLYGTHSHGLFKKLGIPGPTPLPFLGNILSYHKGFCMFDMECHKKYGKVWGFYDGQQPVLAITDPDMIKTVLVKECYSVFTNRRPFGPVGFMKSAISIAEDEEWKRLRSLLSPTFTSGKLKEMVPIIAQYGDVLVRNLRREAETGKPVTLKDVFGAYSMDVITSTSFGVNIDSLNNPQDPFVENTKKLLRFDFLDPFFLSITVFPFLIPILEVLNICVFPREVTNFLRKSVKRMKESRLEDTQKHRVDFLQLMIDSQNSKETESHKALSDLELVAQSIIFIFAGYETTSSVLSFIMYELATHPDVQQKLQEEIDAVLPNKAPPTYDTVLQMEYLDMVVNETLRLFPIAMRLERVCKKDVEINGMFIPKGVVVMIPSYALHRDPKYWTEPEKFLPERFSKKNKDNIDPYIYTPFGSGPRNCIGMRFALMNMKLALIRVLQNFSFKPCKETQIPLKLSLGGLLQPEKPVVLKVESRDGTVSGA
# How it was run: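 Quantitative HTS format: compounds preincubated with 20nM human CYP3A4 and Luciferin-PPXE substrate at KM, reaction started by NADPH regeneration, stopped after 60 min, luciferase luminescence read 20 min later.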
# [12] = target: Cytochrome P450 2C19 (Homo sapiens) (UniProt P33261); test: qHTS Assay for Inhibitors and Substrates of Cytochrome P450 2C19 (AID 899; active means well fitted curve in the direction sought with a large enough effect; an effect the other way counts as inactive or inconclusive; further: potency means the concentration at half of the fitted maximal effect; nearly all actives have a fitted effect of over 60% in size); conditions: recombinant CYP2C19, luciferin-H EGE luminescence; series mostly up to 11.4 µM
# Cytochrome P450 2C19 (Homo sapiens), sequence (P33261 whole entry, looked up): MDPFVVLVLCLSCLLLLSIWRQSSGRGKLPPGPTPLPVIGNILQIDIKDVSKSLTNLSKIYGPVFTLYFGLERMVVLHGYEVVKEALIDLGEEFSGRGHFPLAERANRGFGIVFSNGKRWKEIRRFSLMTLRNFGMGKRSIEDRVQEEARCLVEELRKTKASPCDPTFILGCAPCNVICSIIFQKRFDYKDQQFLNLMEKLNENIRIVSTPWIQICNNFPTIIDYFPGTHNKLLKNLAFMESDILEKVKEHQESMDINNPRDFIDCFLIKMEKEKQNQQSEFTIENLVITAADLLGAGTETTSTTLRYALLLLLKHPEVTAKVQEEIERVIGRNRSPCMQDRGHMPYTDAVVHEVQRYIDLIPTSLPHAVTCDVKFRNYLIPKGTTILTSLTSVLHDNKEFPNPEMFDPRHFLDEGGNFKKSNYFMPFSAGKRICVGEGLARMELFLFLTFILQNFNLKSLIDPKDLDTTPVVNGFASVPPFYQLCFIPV
# How it was run: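 5 nM human CYP2C19 with 10uM Luciferin-H EGE (at KM) in 50mM KPO4, compound preincubated 10 min at 37C, then NADPH regeneration for 60 min at 37C. Luciferin read by luminescence after detection reagent; normalized to 57uM ketoconazole as full inhibition.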
# [13] = target: Cytochrome P450 2D6 (Homo sapiens) (UniProt P10635); test: qHTS Assay for Inhibitors and Substrates of Cytochrome P450 2D6 (AID 891; active means well fitted curve in the direction sought with a large enough effect; an effect the other way counts as inactive or inconclusive; further: nearly all actives have a fitted effect of over 60% in size; further: potency means the concentration at half of the fitted maximal effect); conditions: recombinant CYP2D6, luciferin-ME EGE luminescence; series mostly up to 11.4 µM
# Cytochrome P450 2D6 (Homo sapiens), sequence (P10635 whole entry, looked up): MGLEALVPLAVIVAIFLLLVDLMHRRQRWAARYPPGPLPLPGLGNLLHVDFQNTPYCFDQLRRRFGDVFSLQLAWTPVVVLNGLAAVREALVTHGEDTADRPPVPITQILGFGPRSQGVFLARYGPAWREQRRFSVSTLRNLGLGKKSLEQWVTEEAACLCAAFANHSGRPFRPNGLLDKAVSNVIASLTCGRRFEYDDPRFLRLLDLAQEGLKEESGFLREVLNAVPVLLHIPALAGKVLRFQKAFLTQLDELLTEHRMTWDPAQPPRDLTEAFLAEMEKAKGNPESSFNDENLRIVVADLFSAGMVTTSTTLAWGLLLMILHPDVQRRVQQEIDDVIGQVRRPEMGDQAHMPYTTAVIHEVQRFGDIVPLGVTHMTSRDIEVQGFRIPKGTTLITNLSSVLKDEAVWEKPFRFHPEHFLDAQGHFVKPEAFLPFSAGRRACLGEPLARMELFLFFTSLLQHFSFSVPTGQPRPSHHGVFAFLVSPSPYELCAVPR
# How it was run: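 Human CYP2D6 (5 nM) with 30 uM Luciferin-ME EGE (at Km) in 100 mM KPO4, compound preincubated 10 min, then NADPH regeneration system for 60 min at room temperature. Luciferin read by luminescence; normalized to 1.43 uM quinidine.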
SMILES,Potency [1] [µM],"activity change, negative = inhibition [2] [%]","activity change, negative = inhibition [3] [%]","activity, negative = inhibition [4] [%]",Potency [5] [µM],Potency [6] [µM],Potency [7],Potency [8],Potency [9],Potency [10],Potency [11],Potency [12],Potency [13]
CN1CCN(CCCNN)CC1,> 11.4,3.15,0.682,1.99,> 46,> 9.22,inactive,inactive,–,–,–,–,–
COc1ccc(C(=O)CCN(C)C)c2ccccc12,> 11.4,-15.5,–,–,> 46,> 9.22,inactive,inactive,1.58 µM (active),3.98 µM (active),inactive,–,–
O=C(O)C[C@H](NC(=O)CP(=O)(O)O)C(=O)O.[NH-][C@@H]1CCCC[C@@H]1[NH-].[Pt],> 11.4,-4.37,–,–,> 46,> 9.22,–,inactive,inactive,–,–,–,–
O=C1OC(c2ccc(O)c(-c3ccccc3)c2)(c2ccc(O)c(-c3ccccc3)c2)c2c(Cl)c(Cl)c(Cl)c(Cl)c21,> 11.4,10.7,19.3,5.56,> 46,> 9.22,inactive,inactive,–,–,–,–,–
ON(CCc1ccncc1)Cc1ccccc1,> 11.4,-5.59,–,–,> 46,> 9.22,inactive,inactive,1 µM (active),3.98 µM (active),inactive,0.316 µM (active),–
Cc1cc(O)c(-c2cc(O)c(C)cc2O)cc1O,> 11.4,-22.9,–,–,> 46,> 9.22,inactive,inactive,3.98 µM (active),1.26 µM (active),inactive,0.794 µM (active),inactive
N#CCCn1c(=O)c(-c2ccccc2)nc2cnc(Oc3ccccc3)nc21,> 11.4,-22.6,-4.58,2.8,> 9.22,> 46,inactive,–,–,–,–,–,–
O=C(O)[C@@H]1[C@@H]2O[C@H]([C@@H](Br)[C@H]2Br)[C@H]1C(=O)O,> 11.4,7.44,2.42,-2.12,> 46,> 9.22,inactive,inactive,–,–,–,–,–
OC1CC2CC[C@H](C1)N2CCCN1c2ccccc2Sc2ccc(Cl)cc21 (stereo partly drawn),> 11.4,18.1,–,–,> 46,> 9.22,inactive,inactive,inactive,–,–,–,0.0631 µM (active)
O=C(O)c1ccc(C(=O)O)c(C(=O)Nc2ccc3c(c2)Cc2ccccc2-3)c1,> 11.4,5.18,4.14,-0.756,> 46,> 9.22,inactive,inactive,–,–,–,–,–
[N-]=[N+]=N[C@@H]1[C@H](O)[C@H](CO)O[C@@H]1n1cnc2c(N)ncnc21,> 11.4,-7.07,9.28,-12.3,> 46,> 9.22,inactive,inactive,–,–,–,–,–
CCCNc1ncnc2[nH]ncc12,> 11.4,-4.57,5.61,-1.7,> 46,> 9.22,inactive,inactive,–,–,–,–,–
Cc1cc(O)c(C(C)C)cc1CN1CCCCC1,> 11.4,10.4,-29.6,5.31,> 46,> 9.22,inactive,inactive,–,–,–,–,–
O=C(O)CSc1ccc([N+](=O)[O-])cc1[N+](=O)[O-],> 11.4,10.9,-3.03,9.83,> 46,> 9.22,inactive,inactive,–,–,–,–,–
COc1cc(C(=O)O)c([N+](=O)[O-])c(OC)c1OC,> 11.4,4.41,3.25,0.596,> 46,> 9.22,inactive,inactive,–,–,–,–,–

# Source: PubChem BioAssay (NCATS)
